In PubChem BioAssay AID1788 (Vanderbilt High Throughput Screening Facility, 2009):
Values without a mark were called inactive. The rule behind the calls is not given here.

Test system: Rolipram (rat)
Experiment: PubChem AID 1788
Conditions: MDS Pharma lead profiling panel, radioligand binding, at 10 µM, hits give high values

## CCOC(=O)N1CCC(NCCNC(=O)c2ccccc2C)CC1
  inhibition: -2%
